tested on: VDR:RXRa (NR concentration 270 nM, RXRa partner concentration 90 nM); experiment: PBM binding z-score (relative to random genomic background probes); higher = stronger binding; sequences stand for … in GC…GCGATTGACAGCGTAGAATGAAGG
Protocol: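 Protein-binding microarray (Agilent 4x180K custom design, double-stranded 60-nt probes: 5' GC cap, 34-nt variable region, 24-nt constant primer region; full probe sequence given). Purified or IVT nuclear receptor:RXRα heterodimers (3:1 NR:RXRα, mostly 270:90 nM) or homodimers were incubated for 1 h in PBS with 2% milk and no ligand, then detected with Alexa488 antibodies. Fluorescence from o1-orientation probes (~5 replicates averaged) was converted to z-scores against 500 random hg19 background probes. Variable regions are seed direct-repeat (DR0–DR5) sites, all their single-nucleotide variants and half-site ablations.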

| Sequence | PBM binding z-score |
| --- | --- |
| GGAACGAGGGCCTTCGAGTTGATAGCATGGCGAT | -0.0234 |
| CGTCCAAGGGCATAGGAGGTCAGTGAAGACAGAT | 3.99 |
| AGAATGAGGTTATTAATATCAGGGAATTGCGGTC | 1.27 |
| TAGCCTAGGTCGTGCGGGCCAGTATAGTGTCGGC | 0.148 |
| CTTCCAAGGTCAAGGTCAGTGAAAGAGACTCGAA | 4.87 |
| CCAGACGGGTGAAAGGTAACTCAGTCTGGTACGC | 0.319 |
| TAGCCTAGGACATGGGCCAGTATACCACGCGAAC | -0.512 |
| CCTGCTAGGTCCATGGTCAGCTAAAGCAGCTCGC | -0.591 |
| AGAACGAGGGCACGGTGAGTTGATAGCAGAGTAG | 2.56 |
| CCAGACAGGTGAGAAGGTGACTCAGCCTCGATTA | -0.0388 |
| TGTCAAAGTTCGAAGGTAACGTAAGTATCCACAC | 1.78 |
| TCATATAGGGAATACAGGTGAAAGTCGGCATCTA | 1.11 |
| TCTGCTAGGTCAACGATTGTCAGCTAATCTGCTA | 0.993 |
| TCTATTAGTTGATTAGGGCAACTGAAACAGCGGA | 0.717 |
| ATCGAAAGGTCGGCGAGGTGAGTATACACCGTTT | 4.48 |
| AGAATGAGGTTATATGTAGATCAGGGAAGAAAGT | 1.43 |
| CGTCCAAGGTCAAGGGTCAGTGAAGAGATGACGG | 5.63 |
| CCGACTGGGGCATAAAGTTACCATAAGCCAGCCC | -0.432 |
| AGTCAAGGTTCATCTAGGTAACGTAAGATATGCT | 4.56 |
| CCTAGTTGGTCAGGAGGTCACACGCCGGATATGA | 3.93 |

| Sequence | PBM binding z-score |
| --- | --- |
| CGAACTACGTCAGAACAGGACAGTGAAGGATGAT | -0.451 |
| AGAATGAGGTTATACGTAGATCAGGGGAGAAAGT | 1.42 |
| CTCGAGAGGTCGTGCTCAGGTGAGTATACCAAAC | 3.37 |
| TCATATAGTTAAAAGGTGAAAGTCGGTGTGGTAA | 1.52 |
| GGAACGAGGGCATTCTAGTTGATAGCATGGCGAT | 1.81 |
| AGAACGAGGGCAGGCTGAGTTGATAGCAGAGTAG | 0.431 |
| GGAACGACGGCAAGTTGATAGCAGAGTTTGATGG | -0.532 |
| TATCCAGGGTCAAAGGCCAGAGTACGAATGTCGA | 4.95 |
| ACTATTAGTTGAGTCGAGGGCAACCGATAGGTTG | 0.728 |
| CGAACTAGGTCATCTAGGACAGTGAATACATTGA | 3.73 |
| ACTTACGGGTCAACAAGGTTATAGCACGCGTATA | 7.08 |
| CCTGCTAGGTCATGGTCAGCTCATCTACAGTATG | 1.8 |
| ATATGTAGGTTAGCCGGGGTCATTCAGACTAGGC | 6.67 |
| GCTGGCAGGCCATTTGGGTCACTCAATGACGGGC | 1 |
| CCTAGTGGGCCATCAGGTCATTGATATCAACGTT | 1.61 |
| TATACAGGGTCAATGGCCAGAGTACGAATGTCGA | 4.05 |
| ATCGAAGGGTCGAGGTGAGTATAGAGAAAGGGAA | 1.37 |
| TCTTGTAGATGAAAGGTTAAGAAAGCCGAAGCCT | 1.06 |
| TAGCCTACGTCAGATCGGGCCAGTATACGCTATA | -0.713 |
| GCTTGTAGATCATGGTTAAGAAAGACTAAGCTAA | -0.404 |
